Data: PubChem BioAssay (NCI)
About 83,000 compounds went through this panel and 20% of them were active in at least one assay; those are over-represented in the sample as a whole.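 Step 1: grow cells in 96-well plates. Step 2: add test compound at a single concentration. Step 3: incubate 48 h. Step 4: record percent growth.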 Unmarked numbers belong to inactive results. Calls of active or inactive are those of the source. Rule for the calls: active = growth percent below 10; inactive = the rest.

How the values were obtained:
Assay in all cases: NCI-60 one-dose screen, 48 h (100 = growth as untreated, 0 = no growth, -100 = all killed)
DU-145 prostate = settings: 10 µM unless noted
K-562 leukemia = settings: 10 µM unless noted
MALME-3M melanoma = settings: 10 µM unless noted
MDA-MB-231 breast = settings: 10 µM unless noted
RXF 393 renal = settings: 10 µM unless noted
SF-268 CNS = settings: 10 µM unless noted
SF-295 CNS = settings: 10 µM unless noted
SF-539 CNS = settings: 10 µM unless noted
UACC-257 melanoma = settings: 10 µM
M14 melanoma = settings: 10 µM unless noted
HCT-15 colon = settings: 10 µM unless noted
HT29 colon = settings: 10 µM unless noted
SNB-75 CNS = settings: 10 µM unless noted
SNB-19 CNS = settings: 10 µM unless noted
U251 CNS = settings: 10 µM unless noted
PC-3 prostate = settings: 10 µM unless noted
SK-MEL-5 melanoma = settings: 10 µM unless noted
UACC-62 melanoma = settings: 10 µM unless noted
LOX IMVI melanoma = settings: 10 µM unless noted
SK-MEL-28 melanoma = settings: 10 µM unless noted

Compound | growth (DU-145 prostate) | growth (K-562 leukemia) | growth (MALME-3M melanoma) | growth (MDA-MB-231 breast) | growth (RXF 393 renal) | growth (SF-268 CNS) | growth (SF-295 CNS) | growth (SF-539 CNS) | growth (UACC-257 melanoma) | growth (M14 melanoma) | growth (HCT-15 colon) | growth (HT29 colon) | growth (SNB-75 CNS) | growth (SNB-19 CNS) | growth (U251 CNS) | growth (PC-3 prostate) | growth (SK-MEL-5 melanoma) | growth (UACC-62 melanoma) | growth (LOX IMVI melanoma) | growth (SK-MEL-28 melanoma)
C#CCOc1ccc(C(Nc2ccc(Cl)cc2)c2nnnn2C2CCCCC2)cc1 (stereo not given) | 93.8% | 82.2% | 98.8% | 76.9% | 87% | 80.2% | 74.5% | 98.6% | 86.2% | 99.4% | 80% | 92% | 87.4% | 89.5% | 86.9% | 75.2% | 92.3% | 72.4% | 81.4% | 102%
NC(=O)C(=Cc1ccc(Cl)cc1)C(N)=O | 39.7% | 31.8% | 82% | 80.3% | 62.9% | 84.8% | 71.9% | 55.6% | 68.3% | 70.3% | 36.6% | 77.4% | 62.4% | 77.9% | 68.7% | 70.4% | 95.4% | 85.3% | 57.4% | 70%
CCNC(=O)Oc1ccc(/C(=C(/C)c2ccc(Cl)cc2)c2ccc(OCCN3CCCC3)cc2)cc1 | 102% | 13.5% | 63.6% | 88.5% | 66.9% | 90.5% | 96.8% | 76.4% | 81.1% | 68% | 60.5% | 19.6% | 85.7% | 81.6% | 60.1% | 82.4% | 86.3% | 98.3% | 49.2% | 89%
O=C(COc1ccc(C2SCC(=O)N2c2ccc(F)cc2)cc1)c1ccccc1 (stereo not given) | 104% | 91.6% | 97.9% | 81.4% | 102% | 89.4% | 94.5% | 102% | 100% | 93.6% | 95.7% | 109% | 83.1% | 91.5% | 101% | 79.2% | 97.7% | 61.4% | 87.6% | 102%
COc1cc(OC)c(S(N)(=O)=O)cc1C(=O)/C=C/c1ccccc1 | 1.92% (active) | 9.69% (active) | 68.1% | 10.3% | -29.7% (active) | 38.3% | 58.3% | 1.13% (active) | 88.6% | 45.9% | 11.3% | 25.3% | 77.4% | 47.5% | 28.5% | 32.9% | 23.2% | 42.8% | 3.55% (active) | 58%
O=C1/C(=C/c2ccc([N+](=O)[O-])cc2)SC(=Nc2ccccc2)N1Nc1ccccc1 | 63.5% | 17.8% | 90.3% | 54.7% | 58.9% | 73% | 87.1% | 65.1% | 89.7% | 80.1% | 39.3% | 42.3% | 73.2% | 60.2% | 44.4% | 62.1% | 92% | 55.8% | 19.3% | 83%
N/C(=N\OC(=O)CSc1nc2ccccc2s1)c1ccc(Cl)cc1 | 105% | 99.1% | 105% | 92% | 122% | 96.2% | 104% | 95.5% | 104% | 100% | 101% | 103% | 88.7% | 99.4% | 96.8% | 99.9% | 100% | 87.8% | 99.7% | 106%
CC(=O)Nc1ccc(NC(=O)Nc2cccc(-c3nc(-c4ccc(NC(=O)c5cccs5)cc4Cl)no3)c2)cc1C(F)(F)F | -15.4% (active) | 1.01% (active) | -84.3% (active) | -60.6% (active) | -85% (active) | -38.8% (active) | -62.9% (active) | -87.5% (active) | -58.4% (active) | -59.2% (active) | 20.2% | -36.4% (active) | -73.2% (active) | -33.7% (active) | -57.4% (active) | -64.5% (active) | -77.8% (active) | -82.4% (active) | -88% (active) | -90.1% (active)
